Screening data (PubChem BioAssay)
D1 PAM: enhances dopamine response at the human D1 receptor; P21728; HEK293 TREx D1 cells, calcium flux, dopamine EC20 potentiation; potentiation, % at 10 µM; 360,000 compounds, 0.036% hits; AID 504651; in the data active means potentiation above about 30%; further: 0% is about no effect
Target sequence (P21728 whole entry, looked up): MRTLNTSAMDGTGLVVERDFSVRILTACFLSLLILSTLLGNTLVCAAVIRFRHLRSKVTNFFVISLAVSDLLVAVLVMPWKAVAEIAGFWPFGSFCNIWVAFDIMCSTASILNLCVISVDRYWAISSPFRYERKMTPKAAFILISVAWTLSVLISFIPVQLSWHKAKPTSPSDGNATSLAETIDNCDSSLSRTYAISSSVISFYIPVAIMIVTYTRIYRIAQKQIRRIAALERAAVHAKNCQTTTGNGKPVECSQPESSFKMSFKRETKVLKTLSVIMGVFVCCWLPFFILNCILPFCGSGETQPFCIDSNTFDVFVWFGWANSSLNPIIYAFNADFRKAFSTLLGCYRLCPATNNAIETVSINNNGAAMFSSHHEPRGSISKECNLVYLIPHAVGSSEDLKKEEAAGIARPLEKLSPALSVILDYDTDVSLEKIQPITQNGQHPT
DRD3 agonist: D3 dopamine receptor (human) agonism; 410,000 compounds, 0.58% hits; P35462; AID 652048; max activation, %; D3R DiscoveRx beta-arrestin cells, luminescence, 90 min; in the data active means max activation above about 30%; further: 0% is about no effect
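Agonist-mode cell screen: cells plated at 1500/well and incubated overnight at 37 °C, then exposed to library compounds for 90 min at 37 °C. Detection reagent was added for 30–60 min at room temperature, and luminescence was read.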
D1 agonist: agonists of human D1 dopamine receptor. HEK293 T-REx D1 cells, calcium flux, agonist mode. P21728. 360,000 compounds, 1% hits. activation, % at 2 µM; in the data active means activation above about 30%; further: 0% is about no effect
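Agonism was scored from calcium flux recorded over 180 s (1 read/s) after pintool compound addition, following a 10-cycle baseline. Cells were inducible force-coupled HEK293 TREx D1, plated overnight at 30 C and loaded with no-wash calcium dye.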
D3 antag: D3 dopamine receptor (human) antagonism | P35462 | D3R cells, DiscoveRx beta-arrestin luminescence, antagonist mode; hits give low values | max response, negative = inhibition, % | 360,000 compounds, 2.5% hits; in the data active means max response below about -50%; inconclusive means no clear call, values can overlap the other calls; further: on the % scale 0 is the no-effect control and ±100 the full control effect
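Cells plated overnight at 1500 cells/well, then exposed to library compounds with dopamine controls for 90 minutes at 37 degrees C. DiscoveRx reagent added for 30–60 minutes at room temperature; luminescence read, quantitative HTS format.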
D1 antagonist: human D1 dopamine receptor antagonism; P21728; HEK293 TREx D1 cells, calcium flux, dopamine EC80; hits give low values; activity change, negative = inhibition, % at 10 µM; 360,000 compounds, 3.2% hits; in the data active means activity change below about -30%; further: on the % scale 0 is the no-effect control and ±100 the full control effect
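Antagonism measured as reduced calcium response to an EC80 dopamine addition following 180 s compound pre-read; cells were inducible HEK293 Trex D1 plated overnight at 30 C, read kinetically at 1 cycle/sec.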
Numbers without * were called inactive. Sampled rows, rich in hits. Any-hit rate of the full collection: about 6%.

Cc1ccc(Cl)cc1-n1ncc2c(Nc3ccc4c(c3)OCCO4)ncnc21 was read as D1 PAM -4, DRD3 agonist -5, D1 agonist 0 and D1 antagonist -9.
For COC(=O)c1scc(-c2ccc(C)cc2)c1S(=O)(=O)Nc1cc(C)ccc1OC the results were D1 PAM -8, DRD3 agonist -2, D1 agonist 6 and D1 antagonist -23.
For CCOc1ccccc1CNC(=O)CC(C)n1ccc(C)n1 (stereo unspecified) the results were D1 PAM -4, DRD3 agonist -8, D1 agonist 0 and D1 antagonist -7.
Cc1noc(C)c1CSCC(=O)Oc1ccc(N(C)S(=O)(=O)c2ccc(Cl)cc2)cc1 was read as D1 PAM -7, DRD3 agonist 36*, D1 agonist 19, D3 antag -4 and D1 antagonist -13.
`O=C1c2ccccc2-c2onc3ccc(NCCCn4ccnc4)c1c23` gave D1 PAM 4, DRD3 agonist -25, D1 agonist 208*, D3 antag inconclusive and D1 antagonist -14.
`O=[S+]([O-])(c1cc2ccccc2o1)N1CCN([S+](=O)([O-])c2c(F)cccc2F)CC1` gave D1 PAM 4, D1 agonist 2 and D1 antagonist 15.
`COc1ccc(NC(=O)c2cnn(-c3ccc(F)cc3F)c2C2CCN(C(=O)OC(C)(C)C)CC2)cc1Cl` gave D1 PAM -7, DRD3 agonist 4, D1 agonist 2 and D1 antagonist -8.
COc1ccccc1Cc1c(-c2ccc(OC)c(OC)c2)nc2c(Cl)cc(C(F)(F)F)cn12 was read as DRD3 agonist 5 and D3 antag 17.
`NS(=O)(=O)c1ccc(NC(=S)NC(=O)c2ccco2)cc1` gave D1 PAM -5, DRD3 agonist -10, D1 agonist 3, D3 antag inconclusive and D1 antagonist -1.
`COc1cc(/C=C/C(=O)OCC(=O)NCCc2ccccc2)ccc1OC(F)F` gave D1 PAM -7, DRD3 agonist 8, D1 agonist 14, D3 antag 5 and D1 antagonist -30*.
Cc1cc(C)cc(NC(=O)[C@H](NC(=O)[C@@H]2Cc3ccccc3CN2)c2ccccc2)c1 was read as D1 PAM 2, DRD3 agonist -25, D1 agonist 8, D3 antag -108* and D1 antagonist 7.
Screening COc1cc(NC(=O)C(Cc2ccccc2)NS(=O)(=O)c2cccc3nsnc23)cc(OC)c1 (stereo unspecified) returned D1 PAM -2, DRD3 agonist 7, D1 agonist -2 and D1 antagonist -19.
`O=C(Nc1ccc2c(c1)[C@@H]1C[C@@H](CC(=O)N3CCOCC3)O[C@@H](CO)[C@@H]1O2)NC1CCCC1` gave DRD3 agonist 1 and D3 antag 10.
C/C(NCCc1ccc(O)cc1)=C1/CCOC1=O was read as DRD3 agonist 45* and D3 antag 6.
Screening O=C(Cn1cc(COc2ccc(Cl)c(Cl)c2)nn1)NS(=O)(=O)c1ccccc1C(F)(F)F returned DRD3 agonist -5 and D3 antag -67*.
Screening Nc1nnc(-c2cc3c(ccc4ccccc43)oc2=O)s1 returned D1 PAM 12, D1 agonist 49* and D1 antagonist -9.
COc1ccccc1CCNC(=O)Cc1c(C)c2c(O)cc(C)cc2oc1=O was read as D1 PAM -2, DRD3 agonist 22, D1 agonist 1 and D1 antagonist -6.
For Cc1nn2c(=O)cc(COC(=O)c3ccccc3NC(=O)c3cccs3)nc2s1 the results were D1 PAM 0, DRD3 agonist 10, D1 agonist 0 and D1 antagonist 10.
For OC(c1ccccc1)(c1ccccc1)C1CCN(CCCOc2ccccc2Cl)CC1 the results were DRD3 agonist -15 and D3 antag -80*.
For Cc1csc(N2C(=O)C3C4CCC(O4)C3C2=O)n1 (stereo unspecified) the results were DRD3 agonist 1 and D3 antag 34.
Cc1ccc(S(=O)(=O)Nc2cc(-c3ccccc3)nn2C)cc1Cl was read as D1 PAM 3, DRD3 agonist -12, D1 agonist 0, D3 antag -21 and D1 antagonist -9.
Screening CC(C)c1cccc(OCCN2CCCC2)c1 returned D1 PAM -4, DRD3 agonist -19, D1 agonist 2, D3 antag -100* and D1 antagonist -8.
For Cn1nnnc1SCCNCc1ccc(OCc2ccc(Cl)cc2)cc1 the results were D1 PAM -1, DRD3 agonist -16, D1 agonist 46* and D1 antagonist -9.
Screening CN(c1ccc(Cl)cc1)S(=O)(=O)c1nnc(NC(=O)C(C)(C)C)s1 returned D1 PAM -4, DRD3 agonist 2, D1 agonist 3, D3 antag 2 and D1 antagonist 9.
Screening Cc1ccc(C(=O)N2CC=C(c3ccccc3)CC2)s1 returned D1 PAM 3, DRD3 agonist -18, D1 agonist 3, D3 antag 0 and D1 antagonist 4.
For CCc1nc2c(OCC(=O)C(C)(C)C)cccn2c1N(C=O)Cc1ccccc1 the results were DRD3 agonist 0 and D3 antag 24.
For CCN(CC)S(=O)(=O)c1ccc(C(O)=C(C#N)c2nc3ccccc3n2C)cc1 the results were DRD3 agonist 6 and D3 antag 50.
For Cc1ccc(S(=O)(=O)c2nnn3c2nc(NCc2ccccc2Cl)c2sccc23)cc1 the results were D1 PAM -4, DRD3 agonist -6, D1 agonist 4 and D1 antagonist -1.
Screening COc1cc(C#CC#CCN2CCCCC2)ccc1O returned D1 PAM -2, DRD3 agonist -21, D1 agonist 11, D3 antag -116* and D1 antagonist 17.
For COc1cc(OC)cc(-c2c(Sc3ccccc3)c3cc(-c4ccc(OC)c(F)c4)ccc3n2C)c1 the results were DRD3 agonist -4 and D3 antag -15.
Cc1cc(Br)ccc1NC(=O)CN(C)C(=O)CCSc1ccc(F)cc1 was read as D1 PAM -9, DRD3 agonist -9, D1 agonist 14, D3 antag -3 and D1 antagonist -35*.
